Inconclusive results are not listed. Active and inactive are the calls of the source. Unless noted, calls follow the shape of the dose curve; as a rule, active = well fitted curve in the direction sought with a large enough effect in the repeat runs; inconclusive = weak or mixed curves; inactive = no such curve, though single readings can be large; an effect the other way counts as inactive or inconclusive.
Assays:
[1] = target: Thyrotropin receptor (Homo sapiens) (UniProt P16473); assay: qHTS assay to identify small molecule antagonists of the thyroid stimulating hormone receptor (TSHR) signaling pathway (AID 1259385; calls by dose curve; also: nearly all actives have a fitted effect of over 20% in size)
Sequence of Thyrotropin receptor (Homo sapiens) (P16473 whole entry, looked up): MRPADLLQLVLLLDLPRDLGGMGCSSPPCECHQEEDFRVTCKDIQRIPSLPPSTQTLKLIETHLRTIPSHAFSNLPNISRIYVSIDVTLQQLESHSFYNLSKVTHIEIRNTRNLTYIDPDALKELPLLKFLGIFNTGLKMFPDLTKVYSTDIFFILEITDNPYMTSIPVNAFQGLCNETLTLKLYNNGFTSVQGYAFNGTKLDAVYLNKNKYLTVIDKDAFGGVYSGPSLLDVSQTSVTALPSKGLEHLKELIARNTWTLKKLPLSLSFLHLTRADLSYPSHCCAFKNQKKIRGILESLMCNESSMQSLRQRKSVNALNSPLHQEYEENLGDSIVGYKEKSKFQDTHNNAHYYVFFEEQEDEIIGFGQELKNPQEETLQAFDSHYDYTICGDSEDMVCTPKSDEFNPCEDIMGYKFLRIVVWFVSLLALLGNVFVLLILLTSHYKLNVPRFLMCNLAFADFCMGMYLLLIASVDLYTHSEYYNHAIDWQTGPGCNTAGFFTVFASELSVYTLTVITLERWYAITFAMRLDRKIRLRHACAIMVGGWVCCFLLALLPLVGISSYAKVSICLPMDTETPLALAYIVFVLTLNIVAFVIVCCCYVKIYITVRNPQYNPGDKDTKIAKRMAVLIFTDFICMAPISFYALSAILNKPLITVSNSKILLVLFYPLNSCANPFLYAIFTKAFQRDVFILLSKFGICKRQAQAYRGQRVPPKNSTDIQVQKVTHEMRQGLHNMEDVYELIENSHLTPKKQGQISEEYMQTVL
How it was run: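 TSHR-HEK293 cells were plated and held 18 h at 37C/5% CO2, then given compound plus Ro20-1724 and stimulated with TSH at 1.5 ng/mL final. After 30 min at room temperature, cAMP was detected with cAMP-d2/anti-cAMP-cryptate (1 h) by fluorescence.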

[2] = qHTS assay to identify small molecule agonists of the estrogen receptor alpha (ER-alpha) signaling pathway in the presence of an antagonist - cell viability counter screen (AID 1259386);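 also: series mostly up to about 92 µM; cells exposed to compounds for 22 h at 37 °C before the viability read; nearly all actives have a fitted effect of over 30% in size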
How it was run: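 Viability counter screen using VM7Luc4E2 (full-length ER-alpha, four ERE-luciferase). The cells were treated with compounds alongside ICI-182,780 10.0nM for 22hr, and live-cell protease fluorescence was quantified with CellTiter-Fluor.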

[3] = target: Progesterone receptor (Homo sapiens) (UniProt P06401); assay: qHTS assay to identify small molecule antagonists of the progesterone receptor (PR) signaling pathway (AID 1346795; active = well fitted inhibition curve with a large enough effect in the signal ratio in the repeat runs, not every such curve was filed as active; the % refers to the signal ratio)
Sequence of Progesterone receptor (Homo sapiens) (P06401 whole entry, looked up): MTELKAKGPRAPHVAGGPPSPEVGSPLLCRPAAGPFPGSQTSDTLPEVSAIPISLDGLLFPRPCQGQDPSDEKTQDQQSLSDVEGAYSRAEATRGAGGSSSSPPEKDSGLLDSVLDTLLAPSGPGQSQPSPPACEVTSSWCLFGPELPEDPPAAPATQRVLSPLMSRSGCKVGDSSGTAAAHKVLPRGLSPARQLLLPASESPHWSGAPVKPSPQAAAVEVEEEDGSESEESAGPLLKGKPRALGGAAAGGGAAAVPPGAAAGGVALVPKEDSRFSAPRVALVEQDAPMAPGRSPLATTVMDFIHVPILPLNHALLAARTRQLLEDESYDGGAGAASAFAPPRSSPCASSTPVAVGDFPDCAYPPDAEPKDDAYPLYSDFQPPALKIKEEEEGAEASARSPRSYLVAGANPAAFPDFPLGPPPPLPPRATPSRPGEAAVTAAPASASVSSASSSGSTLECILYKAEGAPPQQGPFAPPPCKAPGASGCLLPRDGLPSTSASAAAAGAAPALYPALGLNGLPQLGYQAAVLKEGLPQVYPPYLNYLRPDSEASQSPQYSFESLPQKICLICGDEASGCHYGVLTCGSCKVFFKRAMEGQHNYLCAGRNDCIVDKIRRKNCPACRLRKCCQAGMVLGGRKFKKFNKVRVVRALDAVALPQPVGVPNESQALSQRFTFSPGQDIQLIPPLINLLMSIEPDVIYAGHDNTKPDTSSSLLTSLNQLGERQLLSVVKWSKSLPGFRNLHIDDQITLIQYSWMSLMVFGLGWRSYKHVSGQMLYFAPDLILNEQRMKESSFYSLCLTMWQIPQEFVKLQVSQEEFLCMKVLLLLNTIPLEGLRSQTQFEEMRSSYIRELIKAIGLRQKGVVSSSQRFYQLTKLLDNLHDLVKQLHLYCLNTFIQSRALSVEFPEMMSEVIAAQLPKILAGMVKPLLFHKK
How it was run: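 Antagonist mode: compounds tested against 1 nM (final) promegestone stimulation in HEK293T cells expressing PR-UAS-bla reporter, 16 hr at 37C, 5% CO2; beta-lactamase activity detected via B/G FRET substrate after 2 hr at room temperature.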

[4] = qHTS assay to identify small molecule antagonists of the progesterone receptor (PR) signaling pathway - cell viability counter screen (AID 1346798); also: series mostly up to about 92 µM; nearly all actives have a fitted effect of over 50% in size
How it was run: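 Counter screen for cytotoxicity: viability of PR-UAS-bla HEK293T cells was measured with CellTiter-Glo luminescence following 16 hr compound exposure in the presence of R5020.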

[5] = qHTS assay to identify small molecule agonists of the progesterone receptor (PR) signaling pathway - cell viability counter screen (AID 1346799; calls by dose curve; also: nearly all actives have a fitted effect of over 45% in size)
How it was run: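 Cells (PR-UAS-bla HEK293T) are plated at 3,000/well in 2% charcoal-stripped FBS medium, rested 6 hr, dosed and incubated 16 hr at 37C. CellTiter-Glo is then added and luminescence measured after 30 min at room temperature.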

[6] = qHTS assay to identify small molecule antagonists of the TGF-beta/Smad signaling pathway - cell viability counter screen (AID 1346824); also: nearly all actives have a fitted effect of over 50% in size
How it was run: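 SBE-bla HEK 293T cells were plated overnight at 37 C, then given compounds in DMSO plus TGF-beta1 (added as 0.25 ng/mL solution) for 5 hr. After the bla read, CellTiter-Glo was added to the same wells and luminescence read after 30 min at room temperature.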

[7] = qHTS assay to identify small molecule agonists of the TGF-beta/Smad signaling pathway - cell viability counter screen (AID 1346829); also: top concentration of the series differs between compounds; nearly all actives have a fitted effect of over 45% in size
How it was run: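 Luminescence from CellTiter-Glo, read after a 30 min room-temperature incubation, gives cell viability of SBE-bla HEK 293T cells treated 5 hr with compounds at 37 C.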

[8] = qHTS assay to identify small molecule agonists of the TGF-beta/Smad signaling pathway (AID 1346859; active = well fitted activation curve with a large enough effect in the signal ratio in the repeat runs, not every such curve was filed as active; the % refers to the signal ratio; also: series mostly up to about 77 µM)
How it was run: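 Reporter line: HEK 293T with stably integrated SBE-controlled beta-lactamase. Compound exposure lasts 5 hr at 37 C and 5% CO2; substrate loading follows for 2 hr at room temperature, with emission read at 460 and 530 nm.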

[9] = target: Thyrotropin-releasing hormone receptor (Homo sapiens) (UniProt P34981); assay: qHTS assay to identify small molecule antagonists of the thyrotropin-releasing hormone receptor (TRHR) signaling pathway (AID 1346877; active = well fitted inhibition curve with a large enough effect in the repeat runs, not every such curve was filed as active; also: series mostly up to about 51 µM)
Sequence of Thyrotropin-releasing hormone receptor (Homo sapiens) (P34981 whole entry, looked up): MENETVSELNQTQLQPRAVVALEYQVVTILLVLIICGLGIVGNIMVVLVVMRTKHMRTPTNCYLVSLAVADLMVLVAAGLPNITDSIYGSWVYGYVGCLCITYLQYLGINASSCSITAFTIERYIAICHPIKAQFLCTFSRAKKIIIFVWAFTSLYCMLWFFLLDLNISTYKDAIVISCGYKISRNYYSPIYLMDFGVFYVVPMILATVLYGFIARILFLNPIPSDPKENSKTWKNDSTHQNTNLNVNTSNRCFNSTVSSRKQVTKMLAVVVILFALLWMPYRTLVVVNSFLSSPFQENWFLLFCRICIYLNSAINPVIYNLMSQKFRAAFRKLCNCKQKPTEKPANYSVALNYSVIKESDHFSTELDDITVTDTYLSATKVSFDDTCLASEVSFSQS
How it was run: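 Following an 18 h incubation at 37 °C and a 2 h calcium dye load, TRHR-HEK293 cells were exposed to compound (5 min, room temperature) and challenged with TRH, 1 nM final.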

[10] = target: Thyrotropin-releasing hormone receptor (Homo sapiens) (UniProt P34981); assay: qHTS assay to identify small molecule agonists of the thyrotropin-releasing hormone receptor (TRHR) signaling pathway (AID 1346891; calls by dose curve;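 also: HEK293 cells expressing TRHR with calcium dye readout; series mostly up to about 58 µM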)
How it was run: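 Cells: TRHR-Hek293, seeded and incubated 18 h. Dye loading: 2 h at 37 °C. Compound added from DMSO stock by pin tool. Read-out: kinetic calcium fluorescence over 3 min.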

[11] = Human pregnane X receptor (PXR) small molecule agonists, qHTS cell viability counter screen (AID 1346977); also: nearly all actives have a fitted effect of over 50% in size
How it was run: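 Cytotoxicity counter screen run in the same wells as the PXR luciferase assay, using PXR-Luc HepG2 cells in charcoal-stripped serum medium. Viability: CellTiter-Fluor fluorescence after 24hr compound treatment.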

[12] = Caspase-3/7 induction in HepG2 cells by small molecules, qHTS assay (AID 1346978); also: nearly all actives have a fitted effect of over 15% in size
How it was run: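 Wild-type HepG2 cells (2,000/well) were settled 5 h at 37 C, 5% CO2, then exposed to compounds in DMSO for 17 h. Caspase-3/7 activity was read by luminescence 30 min after adding Caspase-Glo 3/7 reagent at room temperature.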

[13] = Caspase-3/7 induction in CHO-K1 cells by small molecules, qHTS cell viability counter screen (AID 1346979); also: nearly all actives have a fitted effect of over 35% in size
How it was run: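 Cytotoxicity counter screen run in parallel with the caspase-3/7 assay: CHO-K1 cells, 16hr compound treatment at 37C, then CellTiter-Fluor for 1hr before fluorescence reading.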

[14] = Caspase-3/7 induction in CHO-K1 cells by small molecules, qHTS assay (AID 1346980); also: nearly all actives have a fitted effect of over 15% in size
How it was run: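 Wild-type cells were seeded at 1,500 per well and settled 5 hr at 37 C, 5% CO2, then exposed to DMSO-dissolved compounds for 17 hr. Caspase-Glo 3/7 reagent was added, and luminescence was read after 30min at room temperature.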

[15] = Caspase-3/7 induction in HepG2 cells by small molecules, qHTS cell viability counter screen (AID 1346981); also: series mostly up to about 92 µM; nearly all actives have a fitted effect of over 30% in size
How it was run: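 Viability determined by CellTiter-Fluor fluorescence in HepG2 wells also used for the luminescent Caspase-Glo 3/7 read. Compounds were present for 16 hr at 37 C, 5% CO2 before reagent addition.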

[16] = target: Nuclear receptor subfamily 1 group I member 2 (Homo sapiens) (UniProt O75469); assay: Human pregnane X receptor (PXR) small molecule agonists, qHTS assay (AID 1346982); also: nearly all actives have a fitted effect of over 35% in size
Sequence of Nuclear receptor subfamily 1 group I member 2 (Homo sapiens) (O75469 whole entry, looked up): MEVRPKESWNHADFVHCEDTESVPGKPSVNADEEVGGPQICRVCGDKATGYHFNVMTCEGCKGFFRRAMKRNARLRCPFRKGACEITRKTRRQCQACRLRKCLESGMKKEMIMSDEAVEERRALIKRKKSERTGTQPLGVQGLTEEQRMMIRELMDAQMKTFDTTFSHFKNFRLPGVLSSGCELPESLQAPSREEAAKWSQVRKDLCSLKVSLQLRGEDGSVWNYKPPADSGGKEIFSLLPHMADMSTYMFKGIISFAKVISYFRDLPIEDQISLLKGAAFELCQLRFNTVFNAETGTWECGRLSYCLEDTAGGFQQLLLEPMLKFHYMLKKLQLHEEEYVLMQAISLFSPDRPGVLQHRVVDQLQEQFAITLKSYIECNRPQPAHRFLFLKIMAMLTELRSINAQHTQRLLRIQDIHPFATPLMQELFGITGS
How it was run: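 Compound-induced hPXR transactivation of a CYP3A4 luciferase reporter was scored in HepG2 PXR-Luc cells over 24 hr at 37 C, 5% CO2, by luminescence.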

[17] = target: Nuclear receptor subfamily 1 group I member 2 (Rattus norvegicus) (UniProt Q9R1A7); assay: Rat pregnane X receptor (rPXR) activation by small molecules, qHTS assay (AID 1346983); conditions: rPXR luciferase reporter cells, One-Glo luminescence, 24 h; max activation: stronger effect = higher value; also: nearly all actives have a fitted effect of over 20% in size
Sequence of Nuclear receptor subfamily 1 group I member 2 (Rattus norvegicus) (Q9R1A7 whole entry, looked up): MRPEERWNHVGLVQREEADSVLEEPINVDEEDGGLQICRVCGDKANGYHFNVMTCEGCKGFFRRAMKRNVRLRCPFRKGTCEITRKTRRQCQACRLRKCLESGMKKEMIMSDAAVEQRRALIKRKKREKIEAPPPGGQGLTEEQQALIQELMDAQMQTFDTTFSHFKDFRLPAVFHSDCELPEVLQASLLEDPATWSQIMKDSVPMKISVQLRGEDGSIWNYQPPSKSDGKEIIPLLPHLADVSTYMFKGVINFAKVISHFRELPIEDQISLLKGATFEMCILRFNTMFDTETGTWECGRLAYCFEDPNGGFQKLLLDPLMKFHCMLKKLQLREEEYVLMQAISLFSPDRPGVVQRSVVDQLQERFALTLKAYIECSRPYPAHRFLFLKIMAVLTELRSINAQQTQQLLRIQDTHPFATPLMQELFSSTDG
How it was run: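 Cell-based rPXR luciferase reporter assay, 2,000 cells per well, rested 5hr at 37 C before compound addition in DMSO, then 24 hr at 37 C. One-Glo reagent was added and luminescence read after 30 min at room temperature.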

[18] = target: Progesterone receptor (Homo sapiens) (UniProt P06401); assay: qHTS assay to identify small molecule agonists of the progesterone receptor (PR) signaling pathway (AID 1346784; calls by dose curve; also: nearly all actives have a fitted effect of over 30% in size)
How it was run: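 Cells (PR-UAS-bla HEK 293T, GripTite) were plated in assay medium containing 2% charcoal-stripped FBS and incubated 6 hr. Test compounds in DMSO were added for 16 hr at 37C. FRET substrate was then loaded for 2 hr at room temperature before fluorescence reading.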

[19] = target: Nuclear receptor subfamily 1 group I member 2 (Homo sapiens) (UniProt O75469); assay: CYP3A4 induction through human pregnane X receptor (PXR) by small molecules, qHTS assay (AID 1346984); also: nearly all actives have a fitted effect of over 40% in size
How it was run: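 Readings come from a luciferase reporter: DPX-2 cells, which are HepG2 cotransfected with PXR and a CYP3A4-promoter construct, were exposed to test compounds for 24 h at 37C before One-Glo detection.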

[20] = target: Nuclear receptor subfamily 1 group I member 2 (Homo sapiens) (UniProt O75469); assay: Human pregnane X receptor (PXR) activation by small molecules, qHTS assay (AID 1346985); also: nearly all actives have a fitted effect of over 40% in size
How it was run: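 DPX-2 cells (HepG2 co-transfected with a PXR response element and a CYP3A4-promoter luciferase construct) were seeded at 2,000 per well, rested 5 hr at 37C, then exposed to DMSO-dissolved compounds for 24 hr. Activation was read as luciferase luminescence.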
% is scaled to controls: 0 for no effect and ±100 for the full control effect.

CCOC(=O)CS
inactive: Potency [1] | Potency [2] | Potency [3] | Potency [4] | Potency [5] | outcome [6] | outcome [7] | outcome [8] | outcome [9] | Potency [10] | Potency [11] | Potency [12] | Potency [13] | outcome [14] | Potency [15] | Potency [16]

CN1CCC[C@@H]1Cc1c[nH]c2ccc(CCS(=O)(=O)c3ccccc3)cc12
inactive: Potency [1] | Potency [2] | Potency [3] | Potency [4] | Potency [5] | outcome [6] | outcome [7] | outcome [8] | outcome [9] | Potency [10] | Potency [12] | Potency [13] | outcome [14] | Potency [15] | max activation [17] 0.279%

ClC(Cl)Cl
inactive: Potency [1] | Potency [2] | Potency [18] | outcome [6] | outcome [7] | Potency [11] | Potency [12] | outcome [14] | Potency [15] | max activation [17] 0.159%

CCOc1ccc(NS(=O)(=O)c2ccc(N)cc2)nn1
inactive: Potency [1] | Potency [2] | Potency [3] | Potency [4] | Potency [5] | outcome [6] | outcome [7] | outcome [8] | Potency [11] | Potency [12] | Potency [13] | outcome [14] | Potency [15] | Potency [16]

CCCOCCC
inactive: Potency [1] | Potency [2] | Potency [3] | Potency [4] | outcome [6] | outcome [7] | outcome [8] | outcome [9] | Potency [10] | Potency [13] | outcome [14] | Potency [15] | Potency [16]

CCCCCCC
inactive: Potency [1] | Potency [2] | Potency [18] | outcome [6] | outcome [7] | outcome [8] | Potency [10] | Potency [11] | Potency [13] | outcome [14] | Potency [15] | Potency [16]

CCCS(=O)c1ccc2nc(NC(=O)OC)[nH]c2c1 (stereo not drawn)
inactive: Potency [1] | Potency [2] | Potency [3] | Potency [4] | Potency [5] | outcome [6] | outcome [7] | outcome [8] | outcome [9] | Potency [10] | Potency [12] | outcome [14]

CC(C)(C)c1cccc(O)c1
inactive: Potency [1] | Potency [2] | Potency [3] | Potency [5] | outcome [6] | outcome [7] | outcome [8] | Potency [10] | Potency [11] | Potency [12] | Potency [13] | outcome [14] | Potency [15] | Potency [16]

CC(C)C(=O)OCC(C)(C)C(O)C(C)C (stereo not drawn)
inactive: Potency [1] | Potency [2] | Potency [18] | Potency [5] | outcome [6] | outcome [7] | outcome [9] | Potency [10] | Potency [12] | Potency [13] | outcome [14] | Potency [15] | Potency [16]

C=C(C)C(=O)OCCOP(=O)(O)O
inactive: Potency [1] | Potency [2] | Potency [3] | Potency [5] | outcome [6] | outcome [7] | outcome [8] | Potency [10] | Potency [11] | Potency [12] | outcome [14] | Potency [15] | Potency [16]

O=C1CCN(c2ccccc2)N1
inactive: Potency [1] | Potency [2] | Potency [3] | Potency [5] | outcome [6] | outcome [7] | outcome [8] | outcome [9] | Potency [10] | Potency [11] | Potency [12] | Potency [13] | outcome [14] | Potency [15]

CO[Si](C)(C)OC
inactive: Potency [1] | Potency [2] | Potency [18] | Potency [5] | outcome [7] | outcome [8] | outcome [9] | Potency [10] | Potency [13] | outcome [14] | Potency [15] | Potency [16]

OCc1ccccc1O
inactive: Potency [1] | Potency [2] | Potency [3] | Potency [5] | outcome [6] | outcome [7] | outcome [8] | outcome [9] | Potency [10] | Potency [13] | outcome [14] | Potency [15] | Potency [16] | max activation [17] 11.7% | Potency [19] | Potency [20]

NC/C=C/C(=O)O
inactive: Potency [1] | Potency [2] | Potency [3] | Potency [5] | outcome [6] | outcome [7] | outcome [8] | outcome [9] | Potency [10] | Potency [11] | Potency [12] | Potency [13] | outcome [14] | Potency [15] | Potency [16] | max activation [17] -4.44% | Potency [19] | Potency [20]

CCOc1ccc(NC(N)=O)cc1
inactive: Potency [1] | Potency [2] | Potency [3] | Potency [4] | Potency [5] | outcome [6] | outcome [7] | outcome [8] | outcome [9] | Potency [10] | Potency [11] | Potency [12] | outcome [14] | Potency [15] | Potency [16]

CCCCCCn1c(=O)c2c(ncn2C)n(C)c1=O
inactive: Potency [1] | Potency [2] | Potency [3] | Potency [5] | outcome [6] | outcome [7] | outcome [8] | Potency [11] | Potency [12] | Potency [13] | outcome [14] | Potency [16]

CC(C)(CO)[C@@H](O)C(=O)NCCC(=O)O
inactive: Potency [1] | Potency [2] | Potency [18] | outcome [6] | outcome [7] | outcome [8] | outcome [9] | Potency [10] | Potency [11] | Potency [12] | Potency [13] | outcome [14] | Potency [15] | Potency [16]

— PubChem BioAssay (Tox21)
